DT40 TDP1 CPT = growth inhibition of DT40 Tdp1-/-;hTDP1 cells with camptothecin (screen for TDP1 inhibitors) | AID 686979 | chicken DT40 Tdp1-/-;hTDP1 cells + 20 nM CPT, ATP luminescence, 48 h | 12% of 420,000 active | Potency, µM (series often up to 46.2 µM), for inactives: at the top dose activity change, negative = growth inhibition, usual class: inhibitors; note: potency is the fitted concentration of half-maximal effect; nearly all actives have a fitted effect of over 55% in size
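Cell growth measured by CellTiter-Glo luminescence after a minimum 48 h, 37 C compound exposure with 20 nM CPT in Tdp1-knockout DT40 cells stably expressing hTDP1, seeded 400/well; qHTS titration format.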
HT1080 IDH1KD tx = toxicity to HT-1080 IDH1 knockdown cells (counter line). HT-1080 IDH1 knockdown viability, ATP luminescence, 48 h. Potency, µM (titrated, usually from 46.1 µM), inactives show at the top dose activity, negative = toxicity, actives largely listed as cytotoxic. AID 686971. 2% of 360,000 active;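 note: potency is the fitted concentration of half-maximal effect; 0% = DMSO wells and -100% = cell-free medium wells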
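Knockdown cells (IDH1KD HT-1080) received compounds 2 h after plating at 750 cells/well and were kept 48 h at 37 °C in 5% FBS RPMI. A CellTiter-Glo luminescence read gave % activity for curve fitting.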
IL1B secr inh = blocks inflammasome-driven IL-1 beta release; THP-1 LPS/ATP IL-1B secretion, AlphaLISA, 16 h; stronger effect = lower value; activity change, % at 57.5 µM; 4.7% of 360,000 active; AID 743279; in the data active = activity change below about -50%; inconclusive = mostly about -30% to -49%
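THP-1 cells pretreated 1 hr with compounds (up to 57.5 uM final), then stimulated with LPS (250 ng/mL final) plus ATP (1.25 mM final); secreted IL-1B measured by AlphaLISA after 16 hr, decreased signal indicating inhibition.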
HT1080-NT tox = kills 2HG-producing HT-1080-NT fibrosarcoma cells; Potency, µM (highest dose often 46.1 µM), for the others: top-dose activity, negative = less viability, actives largely listed as cytotoxic; AID 686970; 1.6% of 360,000 active; HT-1080-NT fibrosarcoma viability, CellTiter-Glo ATP luminescence, 48 h;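 note: NT is the 2HG producing partner of a matched IDH1 knockdown line; potency is the fitted concentration of half-maximal effect; 0% = DMSO-treated cells and -100% = media-only wells without cells; nearly all actives have a fitted effect of over 55% in size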
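HT-1080-NT; 750 cells/well; 5% FBS RPMI; 48 h compound, 37 degrees C; CellTiter-Glo luminescence; curve fitting and curve-class assignment.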
TDP1 cell noCPT = qHTS for Inhibitors of human tyrosyl-DNA phosphodiesterase 1 (TDP1): qHTS in cells in absence of CPT. 15% of 420,000 active. DT40 Tdp1-/- hTDP1 cells, no CPT, ATP luminescence, 48 h. Potency, µM (top dose mostly 46.2 µM), for inactives: at the top dose activity change, negative = growth inhibition, hits mostly inhibitors. AID 686978, 2013; note: potency is the fitted concentration of half-maximal effect; nearly all actives have a fitted effect of over 55% in size
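No-CPT arm: Tdp1-/-;hTDP1 DT40 cells (400/well) plus compounds, incubated ≥48 hr at 37 °C. Readout CellTiter-Glo luminescence.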
Active calls of the source: *; i = inactive; ? = inconclusive; . = no result shown; [ ] = dose if it differs, or a comment. Rows were chosen to be rich in hits. Some 19% of all compounds tested hit in one or more screens of this group. Unless noted, calls come from the whole dose curve; as a rule, active = well fitted curve in the direction sought with a large enough effect; inconclusive = small, poorly fitted or top-dose-only effect, or another doubt; inactive = no such curve, though single readings can be large; an effect the other way counts as inactive or inconclusive. Unless noted, % is set by controls: 0 for no effect and ±100 for the full control effect.

SMILES	DT40 TDP1 CPT	HT1080 IDH1KD tx	IL1B secr inh	HT1080-NT tox	TDP1 cell noCPT
Cc1ccccc1N1CCN(S(=O)(=O)Cc2ccccc2)CC1	9%	-7%	2	8%	7%
CC(C)c1ccc(NC(=O)CSc2nc3ccsc3c(=O)n2CCC(=O)O)cc1	4%	8%	45	-1%	20%
COC(=O)c1ccc(N2CCN(C)CC2)c(NC(=O)COc2ccc(OC)cc2)c1	21µM*	-5%	-23	-5%	-25%
O=C(COCCOCC(=O)N(c1ccccn1)C1CCCCC1)N(c1ccccn1)C1CCCCC1	13%	7%	2	2%	-1%
CN(C)NC(=O)c1ccc([N+](=O)[O-])s1	?	0%	8	?	16µM*
CN(C)CCCSc1nc(-c2ccccc2)nc2c1CCC2	?	-10%	-53*	-22%	?
O=C(CNC(=O)c1ccccc1)Oc1cccc(Cl)c1	9%	9%	12	16%	5%
COc1ccc(N2CCN(C(=O)CCn3c(=O)[nH]c4cc(OC)c(OC)cc4c3=O)CC2)cc1	-1%	.	.	.	-10%
COc1cc(C)cc(C(=O)C=Cc2ccccc2)c1O	?	?	-59*	23µM*	?
N#C/C(=C\c1ccc(-c2ccccc2[N+](=O)[O-])o1)C(=O)Nc1nc(-c2cccs2)cs1	?	?	-4	-8%	29µM*
COc1cccc(-c2cc(CC3(O)CCN(CCCc4ccccc4)CC3)on2)c1	-14%	-14%	?	-7%	5%
Clc1ccc(OCCOCCOc2cccc3cccnc23)c(Br)c1	23µM*	?	-3	?	?
O=C1/C(=C/c2ccc3c(c2)OCO3)Oc2cc(OCC(=O)N3CCC[C@H]3C(=O)O)ccc21	21µM*	5%	9	7%	-2%
Cc1cc(C)n(-c2nc(NCc3cccnc3)c3c4c(sc3n2)COC(C)(C)C4)n1	?	23µM*	?	?	?
CC(=O)N1CCc2cc(S(=O)(=O)NCCC(=O)NCCc3ccc(C)cc3)ccc21	29µM*	?	0	-9%	16µM*
CCOc1ccc(C/C(O)=C2\C(=O)CC(C)(C)CC2=NCC(=O)O)cc1OCC	22%	14%	-8	2%	-1%
CC1CC(Nc2ccccc2)c2ccccc2N1C(=O)c1cccnc1 (centres undefined)	9.2µM*	?	0	?	4.6µM*
CC(=O)NC(c1ccccc1)c1nc(-c2cc3ccccc3o2)cs1 (centres undefined)	23µM*	-17%	12	?	?
CCOc1ccc(S(=O)(=O)Nc2cc(NS(=O)(=O)c3ccc(OCC)cc3)cc(C(=O)O)c2)cc1	17%	-2%	4	-2%	9%
CSc1nc(Cl)c(Cc2ccc(OC(C)C)cc2)c(N(C)C)n1	?	-3%	5	0%	16µM*
COc1cccc2sc(Nc3nnc(-c4ccccc4Cl)o3)nc12	1.6µM*	?	49	?	1.5µM*
O=C(O)COCC(=O)N1CCN(c2cc(C(F)(F)F)nc3ccccc23)CC1	5%	13%	-8	16%	16%
Cc1ccc(S(=O)(=O)C(CNC(=O)C(=O)NCCc2ccc(F)cc2)c2cccs2)cc1 (centres undefined)	?	.	.	.	16µM*
CC(C)Cn1c(N)c(C(=O)CSc2ccccc2)c(=O)n(C)c1=O	16µM*	-11%	0	-2%	8.2µM*
O=C(O)CCc1ccc(-c2ccccc2)n1-c1cccc(Br)c1	-8%	.	.	.	-11%
CCC1(O)CC2CN(CCc3c([nH]c4ccccc34)C(C(=O)OC)(c3cc4c(cc3OC)N(C=O)C3C(O)(C(=O)OC)C(OC(C)=O)C5(CC)C=CCN6CCC43C65)C2)C1 (centres undefined)	0.092µM*	?	26	0.0058µM*	0.15µM*
Cc1nc2sccn2c(=O)c1S(=O)(=O)Nc1cc(C(F)(F)F)ccc1Cl	-5%	.	.	.	-27%

Screening data from PubChem.
